From PubChem BioAssay (NCI) come the findings set out here.

Common to all, as to assay: NCI-60 one-dose screen, 48 h (100 = growth as untreated, 0 = no growth, -100 = all killed)
Conditions in all cases: 10 µM unless noted

The test system of test [1] is OVCAR-8 ovarian.
The subject of test [2] is OVCAR-5 ovarian.
Test [3] deals with OVCAR-4 ovarian.
The subject of test [4] is SK-OV-3 ovarian.
Test [5] relates to IGROV1 ovarian.
Test [6] relates to OVCAR-3 ovarian.
In test [7] the test system is HS 578T breast.
Test [8] deals with NCI/ADR-RES ovarian.
The test system of test [9] is T-47D breast.
Test [10] has as its system BT-549 breast.
Test [11] relates to MDA-MB-435 melanoma.
Test [12] relates to SW-620 colon.
For test [13], the system named is MCF7 breast.
In test [14] the test system is HCT-116 colon.
Test [15] relates to HCC-2998 colon.
Test [16] deals with KM12 colon.

Each structure is given as a SMILES string. About 83,000 compounds went through this panel and 20% of them were active in at least one assay; those are over-represented in the sample as a whole.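 Single-concentration screen, 48 h exposure, 96-well plates. Endpoint: percent growth. Below 10 = active.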 Values without a mark were called inactive. The source made the active and inactive calls.

In the case of `CC(c1ccccn1)C(C)(O)C(C)c1ccccn1` (stereo unspecified), the growth in test [1] was 101%; in test [2], 98%; in test [3], 112%; in [4], 114%; in test [5], 112%; in test [6] it was 106%. For the same compound, the growth is 104% in test [7]; 107% in test [8]; 118% in test [9]; 108% in test [10]; 104% in [11]; 112% in test [12]. The growth in test [13] was 103%; in test [14], 108%; in test [15] it was 104%; in test [16], 105%.

For `COc1ccc(/C=C2\COc3ccc(O)c(O)c3C2=O)cc1OC`, the growth in test [1] is 8.42% (active); in test [2] it was -16.6% (active); in test [3], 30.1%; in [4], 40.2%; in [5], -33.4% (active); in test [6] it was -16.7% (active). Moreover, the growth in [7] is 17.8%; in test [8], 2.76% (active); in test [9], -5.4% (active); in test [10] it was 29.4%; in test [11], -0.882% (active); in [12], 4.03% (active). Besides, the growth in test [13] is 13%; in [14] it was -24.8% (active); in test [15] it was 46.1%; in test [16], 10.4%.

With `CCOC(=O)C(Cc1ccccc1)(C(=O)OCC)C(Br)C(=O)c1ccccc1` (stereo unspecified), the growth is 81.4% in test [1]; 98.1% in test [2]; 39.8% in [3]; 92.2% in test [4]; 75.1% in test [5]; 61.3% in test [6]. Also, the growth in [7] was 83.1%; in [8], 85.1%; in [11] it was 77.3%; in test [12] it was 39.8%; in test [13], 56.9%; in test [14], 53.3%. Also, the growth is 100% in [15] and 97.9% in [16].

Take `CC1SC(c2c(Cl)cccc2Cl)N(NC(=O)c2[nH]c3ccc(F)cc3c2-c2ccccc2)C1=O` (stereo unspecified): the growth was 33.1% in test [1]; 78.3% in test [2]; -54.7% (active) in test [3]; 19.1% in test [4]; -6.28% (active) in [5]; -62.2% (active) in test [6]. Further, the growth in test [7] is -8.04% (active); in [9] it was 2.88% (active); in [10], 75.7%; in test [11], 61.9%; in test [12], 17%; in [13], 42.3%. In addition, the growth in test [14] is -43.8% (active); in test [15], 11.2%; in test [16], 46.4%.

For `COc1ccc(/C(=C2\O[C@@H]([C@H](O)CO)[C@H]3OC(C)(C)O[C@@H]23)c2cc(OC)c(OC)c(OC)c2)cc1O`, the growth is 107% in test [1]; 90% in test [2]; 104% in [3]; 106% in test [4]; 100% in test [5]; 97.4% in [6]. In addition, the growth in test [8] was 24.5%; in test [9], 102%; in [10] it was 82%; in test [11] it was -23.9% (active); in test [13], 95.7%; in test [14], 89.3%. Further, in test [16], the growth is 9.46% (active).

Turning to `CCN(CC)CCOc1ccc(C2=C(c3ccccc3)CCc3cc(OC)ccc32)cc1`, the growth in [1] was 46.6%; in [2], 22.2%; in [3], 52.3%; in test [4], 68.9%; in test [6] it was 12.7%; in test [7], -6.19% (active). Also, the growth in test [8] is -26.1% (active); in test [9] it was 25%; in test [11], -33.9% (active); in test [12], -59% (active); in test [13], -9.06% (active); in [14], 5.52% (active). In addition, in [16], the growth was -18.4% (active).

`Cc1ccc(C=C2C(Cl)=C(Cl)C(Cl)=C2Cl)cc1`: the growth was -42.9% (active) in test [1]; -80.7% (active) in [2]; -35.3% (active) in test [3]; -38.5% (active) in [4]; -85.1% (active) in test [6]; -9.6% (active) in [7]. Moreover, the growth in [8] is -3% (active); in test [9], -44.6% (active); in test [10], -31.3% (active); in test [11], -61.9% (active); in [12], -77.9% (active); in test [13] it was -23.8% (active). The growth in test [14] is -100% (active); in test [15], -94.8% (active); in test [16], -79.6% (active).

As for `Cc1ccc(C(O)C2=CC(=O)c3ccccc3C2=O)cc1` (stereo unspecified), the growth is 91.3% in test [1]; 95.4% in [2]; 105% in test [4]; 89.6% in [5]; 93.3% in test [6]; 104% in test [7]. Further, the growth was 96.4% in test [8]; 76.5% in test [9]; 63.1% in [10]; 102% in test [11]; 95% in [12]; 87.1% in [13]. Also, the growth in test [14] is 91.7%; in [15], 101%; in test [16] it was 96%.

Consider `COc1cccc(/C=C2\COc3ccc(O)c(O)c3C2=O)c1OC`, for which the growth in test [1] was 18.3%; in [2] it was 2.35% (active); in test [4] it was 54.8%; in test [5], -39.9% (active); in [6], -18.1% (active); in test [7] it was 17.3%. The growth was 16.9% in [8]; 4.89% (active) in test [9]; 35.3% in test [10]; 9.09% (active) in test [11]; 4.8% (active) in test [12]; 16.7% in test [13]. Further, the growth in test [14] is -48.4% (active); in test [15], 78.6%; in [16], 12.9%.

On to `COc1ccc(/C=C2\NC(=S)NC2=O)cc1`, for which the growth was 104% in test [1]; 95.2% in [2]; 117% in test [3]; 83.8% in [4]; 96% in test [5]; 107% in [6]. Besides, the growth in [8] was 115%; in test [10], 105%; in [11] it was 110%; in [12] it was 105%; in test [13], 99.9%; in test [14] it was 99.4%. Moreover, the results for the growth in test [15] and in [16] were 117% and 101%, respectively.

`ClC1=C(Cl)C(Cl)=C(Cl)C1=C/C=C/c1ccccc1`: the growth in [1] is -41.7% (active); in test [2], -77.9% (active); in test [3], 14.7%; in test [4] it was -22% (active); in test [6], -88.7% (active); in test [7], -5.58% (active). The growth in test [8] is -0.902% (active); in test [9], -4.63% (active); in [10], -12.6% (active); in [11] it was -28.5% (active); in test [12], -55.2% (active); in [13] it was -19.6% (active). In addition, the growth in [14] was -98% (active); in test [15] it was -93.3% (active); in [16], -77.8% (active).
